{
  "source": "PubChem BioAssay AID1347056",
  "about": "(Sanford-Burnham Center for Chemical Genomics, 2019)",
  "note": "The campaign covered roughly 360,000 compounds. About 3,600 (1%) were called active. What follows is part of a selection rich in actives, with near analogues and random picks from the rest. Unmarked numbers belong to inactive results.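 Rule for the calls: active = compounds whose plate-normalised and pattern-corrected inhibition of the luciferase reporter signal at the single screening dose is 50% or more; inactive = the rest.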",
  "data": [
    {"assay": "TROY pathway blockers in reporter cells – Q293 LMP1-TROYcd cells, NF-kB luciferase, uHTS, primary screen (AID 1347056)", "details": "4 h, at 10 µM, active compounds read high", "values": [
      {"smiles": "CC1CN(C(=S)SCC(=O)c2ccccc2)CC(C)O1", "note": "(stereo not given)", "inhibition": "-38.2%"},
      {"smiles": "Cc1cc(N)n(-c2ccc(S(=O)(=O)N3CCCC3)cc2[N+](=O)[O-])n1", "inhibition": "1.51%"},
      {"smiles": "COC(=O)CNC(=O)c1ccc(OC2CCN(C(=O)C3CC3)CC2)cc1", "inhibition": "2.78%"},
      {"smiles": "CC(NS(=O)(=O)c1ccc(Cl)cc1)C(=O)Nc1ccc2c(c1)OCCO2", "note": "(stereo not given)", "inhibition": "2.15%"},
      {"smiles": "COc1ccccc1-c1oc2ccccc2c1C#CCCCCO", "inhibition": "2.78%"},
      {"smiles": "O=C(CC1CCCCC1)NCc1ccc(F)cc1", "inhibition": "-30.5%"},
      {"smiles": "Cc1ccc(SC(CC(=O)c2ccc(C(C)(C)C)cc2)C(=O)O)cc1", "note": "(stereo not given)", "inhibition": "14.6%"},
      {"smiles": "CCOc1ccc(/C=C(/NC(=O)c2ccccc2)C(=O)NCCC(=O)O)cc1", "inhibition": "4.42%"},
      {"smiles": "Cc1ccc(OCCCC(=O)NC(C)c2ccccc2)c(C)c1", "note": "(stereo not given)", "inhibition": "-19.3%"},
      {"smiles": "COc1ccc(C(=O)O)cc1S(=O)(=O)NCc1cccnc1", "inhibition": "-5.43%"},
      {"smiles": "NC1=NC(=O)S/C1=C\\c1ccc(O)cc1", "inhibition": "-17.8%"},
      {"smiles": "C=CCC[C@@H](Cc1ccc(F)cc1)C(=O)O[C@H](CNC(=O)[C@H](CC=C)CC(=O)N(CCO)Cc1ccccc1)c1ccccc1", "inhibition": "46.6%"},
      {"smiles": "Cc1ncc(CO)c(/C=N/NC(=O)c2cccc(S(=O)(=O)N3CCCC3)c2)c1O", "inhibition": "32.4%"},
      {"smiles": "c1ccc(CN2CCC(N=C3NN=C(c4ccc5c(c4)OCCO5)CS3)CC2)cc1", "inhibition": "77.6% (active)"},
      {"smiles": "CC(Sc1nncn1C)C(=O)Nc1ccccc1-c1ccccc1", "note": "(stereo not given)", "inhibition": "-16.4%"},
      {"smiles": "O=C(N[C@@H](Cc1c[nH]c2ccccc12)C(=O)O)OCC1c2ccccc2-c2ccccc21", "inhibition": "-9.94%"},
      {"smiles": "Cc1cc(=O)oc2c(C)c(OCC(=O)NCCc3ccc(S(N)(=O)=O)cc3)ccc12", "inhibition": "-2.4%"},
      {"smiles": "O=C(Nc1nnc(C2CC2)s1)C1=NN(C2CCS(=O)(=O)C2)C(=O)CC1", "note": "(stereo not given)", "inhibition": "-9.87%"},
      {"smiles": "O=C(COC(=O)c1ccccc1)c1ccc2c(c1)OCCO2", "inhibition": "80.8% (active)"},
      {"smiles": "CCC1=[N+]([O-])C(C)(/C(C)=N\\O)N(O)C1(C)C", "note": "(stereo not given)", "inhibition": "-4.1%"},
      {"smiles": "Cc1ccc(-c2nc3ccc(Cl)cn3c2Cc2ccccc2)cc1", "inhibition": "-69.6%"},
      {"smiles": "Cc1ccc(C2=NN(C(=O)COc3ncnc4ccccc34)C(c3ccco3)C2)cc1", "note": "(stereo not given)", "inhibition": "3.07%"},
      {"smiles": "OCCNCCOc1ccc(Cl)c(Cl)c1", "inhibition": "10.3%"},
      {"smiles": "COc1c(C)cc(C(=O)C2CCCN(S(=O)(=O)c3c(C)noc3C)C2)cc1C", "note": "(stereo not given)", "inhibition": "50.3% (active)"},
      {"smiles": "O=C(CNC(=O)c1ccccc1)NCC(=O)OCc1ccc(Cl)cc1", "inhibition": "17.5%"},
      {"smiles": "Cc1sc(NC(=O)C2=COCCO2)c(C#N)c1C", "inhibition": "-29.2%"},
      {"smiles": "O=C(CSC(=S)N1CCOCC1)c1ccccc1", "inhibition": "50.2% (active)"},
      {"smiles": "CN(C)/C=C(\\C#N)C(=O)c1cccnc1Oc1ccc(F)cc1F", "inhibition": "-7.14%"},
      {"smiles": "O=C(/C=C/c1ccc(Cl)cc1)N1CCN(c2ccccc2[N+](=O)[O-])CC1", "inhibition": "9.62%"},
      {"smiles": "Cc1ccc2c(c1)N(CC(=O)N1CCCC(C)C1)C(=O)CO2", "note": "(stereo not given)", "inhibition": "-0.08%"},
      {"smiles": "CN1CCCN(S(=O)(=O)c2ccc3c(c2)OCCO3)CC1", "inhibition": "-12.9%"},
      {"smiles": "COc1ccc(-c2nc3ccc(Br)cn3c2Cc2ccc(C)cc2)cc1OC", "inhibition": "-36.6%"},
      {"smiles": "CCc1ccc(C(CNc2nc(C(F)(F)F)nc3ccccc23)N(C)C)cc1", "note": "(stereo not given)", "inhibition": "4.28%"},
      {"smiles": "O=C(Nc1cc(Cl)ccc1N1CCOCC1)c1ccc(N2CCCC2=O)cc1", "inhibition": "70.3% (active)"},
      {"smiles": "CCCCC(=O)Nc1c2c(nn1-c1ccc([N+](=O)[O-])cc1)CS(=O)(=O)C2", "inhibition": "-5.93%"},
      {"smiles": "COc1ccc(N2CCN(CCCNC(=O)C3CCN(S(=O)(=O)N4CCOCC4)CC3)CC2)cc1", "inhibition": "91.5% (active)"},
      {"smiles": "COc1ccc(Br)cc1/C=N/Nc1ccc(S(=O)(=O)Nc2ccccc2C(=O)O)cc1[N+](=O)[O-]", "inhibition": "58% (active)"},
      {"smiles": "COc1ccc(CCNC(=O)c2ccccc2-c2ccccc2C(=O)O)cc1OC", "inhibition": "-8%"},
      {"smiles": "O=C(Nc1ccccc1Cl)c1ccccc1S(=O)(=O)c1ccccc1[N+](=O)[O-]", "inhibition": "-26.1%"},
      {"smiles": "N#Cc1ccccc1NC(=O)COc1c(Br)cc(Br)c2cccnc12", "inhibition": "4.34%"},
      {"smiles": "Cc1nc2cc(NC(=O)CSc3nc4c(C)cccc4cc3C#N)ccc2s1", "inhibition": "4.28%"},
      {"smiles": "CCCS(=O)(=O)N1CCC(C(=O)NCCc2ccc(OC)c(OC)c2)CC1", "inhibition": "0.11%"},
      {"smiles": "COc1ccc(C2=NOC(C(=O)NCc3ccco3)C2)cc1OC", "note": "(stereo not given)", "inhibition": "14.5%"},
      {"smiles": "O=C(O)c1ccc(Cn2cnc3c(=S)nc[nH]c32)cc1", "inhibition": "12.2%"},
      {"smiles": "COC(=O)Cn1c(=NC(=O)c2cc(OC)c(OC)c(OC)c2)sc2cc(OC)ccc21", "inhibition": "3.88%"},
      {"smiles": "Cc1ccc(NC(=O)Nc2ccc3oc(C)nc3c2)cc1", "inhibition": "-27.6%"},
      {"smiles": "O=C(Nc1ccc(-n2ccnc2P(=O)(O)c2ccccc2)cc1)c1ccccc1Br", "inhibition": "-20.5%"},
      {"smiles": "COc1ccccc1N=Cc1c(O)c2ccccc2oc1=O", "inhibition": "68.1% (active)"},
      {"smiles": "COc1ccc(S(=O)(=O)N2CCC(C(=O)OCC(=O)c3ccccc3)CC2)cc1[N+](=O)[O-]", "inhibition": "-4.41%"},
      {"smiles": "Cc1cc(C(=O)COc2ccccc2Cl)c(C)n1C1CC1", "inhibition": "-42.6%"},
      {"smiles": "COc1cccc(OCC(=O)NCCS(=O)(=O)N2CCN(c3ccccc3)CC2)c1", "inhibition": "17.7%"},
      {"smiles": "CC(C)c1ccccc1OCC(O)CN(CC(O)COc1cccc2ccccc12)C(C)C", "note": "(stereo not given)", "inhibition": "65.6% (active)"},
      {"smiles": "O=C(Nc1ccc(Cl)cc1)/C(=C1\\CCCN1)[N+](=O)[O-]", "inhibition": "-75.7%"},
      {"smiles": "COC(=O)C1(S(=O)(=O)C2(C(=O)OC)CCCC2)CCCC1", "inhibition": "10.4%"},
      {"smiles": "CCOc1cc(/C=C(/C#N)c2ccc(Cl)cc2)cc(Cl)c1OCC(=O)O", "inhibition": "70.8% (active)"},
      {"smiles": "COc1cccc(-c2nn(-c3ccccc3)cc2/C=C(\\C#N)C(=O)NCCCn2ccnc2)c1", "inhibition": "-24.5%"},
      {"smiles": "Cc1ccc(C(=O)N/C(=C\\c2ccc(F)cc2)C(=O)NCCN2CCOCC2)cc1", "inhibition": "-5.95%"},
      {"smiles": "COc1cccc2c(C)c(C(=O)O)[nH]c12", "inhibition": "74.3% (active)"},
      {"smiles": "CCOC(=O)N1CCN(CC(=O)c2ccc3c(c2)CCN3)CC1", "inhibition": "2.97%"},
      {"smiles": "COc1ccc(OC)c(C(O)c2nc3ccccc3n2C)c1", "note": "(stereo not given)", "inhibition": "-7.8%"},
      {"smiles": "Cc1csc(NC(=O)NC2(C(F)(F)F)Oc3ccccc3O2)n1", "inhibition": "-1.84%"},
      {"smiles": "CCN1CCN(C(=O)C2(NC(=O)Nc3cccc(F)c3)CCCCC2)CC1", "inhibition": "7.69%"},
      {"smiles": "CCCCCc1nnc(NC(=O)c2ccc(=O)n(C)n2)s1", "inhibition": "-18.4%"},
      {"smiles": "Cc1cc(S(=O)(=O)NC2CCCCC2)ccc1OCC(=O)NCc1cccnc1", "inhibition": "-5.71%"},
      {"smiles": "Cc1cccc(CC(=O)N2CCN=C2SCc2ccc([N+](=O)[O-])cc2)c1", "inhibition": "-7.77%"},
      {"smiles": "O=C(NCCCN1CCN(Cc2ccccc2)CC1)C1CCN(S(=O)(=O)N2CCCC2)CC1", "inhibition": "-13%"},
      {"smiles": "Cc1ccccc1OCCC(=O)Nc1c(C)n(C)n(-c2ccccc2)c1=O", "inhibition": "1.55%"},
      {"smiles": "Cc1nc2sccn2c(=O)c1S(=O)(=O)NCCc1ccccc1", "inhibition": "-4.17%"},
      {"smiles": "CC[C@H]1CN2CCc3cc(OC)c(OC)cc3[C@@H]2C[C@@H]1C[C@H]1NCCc2cc(OC)c(OC)cc21", "inhibition": "86% (active)"},
      {"smiles": "CC(OC(=O)CNC(=O)c1ccc(Cl)c([N+](=O)[O-])c1)C(=O)NCc1ccco1", "note": "(stereo not given)", "inhibition": "-1.1%"},
      {"smiles": "COc1ccc(NC(=O)CCCNC(=O)Cn2cnc3sc4c(c3c2=O)CCCC4)cc1OC", "inhibition": "-6.14%"},
      {"smiles": "O=C1NC(c2ccncc2)Nc2sc3c(c21)CCCC3", "note": "(stereo not given)", "inhibition": "-12.2%"},
      {"smiles": "Cc1ccc(NC(=O)Cc2nnc(SCC(=O)Nc3nncs3)n2C)cc1", "inhibition": "-1.88%"},
      {"smiles": "CCOC(=O)c1ccc(NC(=S)N2CCN(c3ccccn3)CC2)cc1", "inhibition": "-15.3%"},
      {"smiles": "O=C(Cc1cccc2ccccc12)NCCC1=CCCCC1", "inhibition": "80.3% (active)"},
      {"smiles": "Cc1ccnc(NC(=O)CCNS(=O)(=O)c2ccc(C)c(C)c2)c1", "inhibition": "29.5%"},
      {"smiles": "COc1ccc(N(CC(=O)NC(C)(C)C)C(=O)c2ccco2)cc1", "inhibition": "-5.86%"},
      {"smiles": "O=C1/C(=C\\c2ccc([N+](=O)[O-])cc2)CS(=O)(=O)C/C1=C/c1ccc([N+](=O)[O-])cc1", "inhibition": "75% (active)"},
      {"smiles": "Cc1ccc(N(C(=O)C(F)(F)F)C(C(=O)NC2CCCCC2)c2ccncc2)cc1C", "note": "(stereo not given)", "inhibition": "-2.62%"},
      {"smiles": "Cc1ccc2oc(=O)c3cnn(CC(=O)N(Cc4ccco4)C4CCCCC4)c3c2c1", "inhibition": "58.7% (active)"},
      {"smiles": "CC1CCCN(C(=O)Cn2c(=O)oc3ccccc32)C1", "note": "(stereo not given)", "inhibition": "-6.27%"},
      {"smiles": "CC1CCCCC1NC(=O)Cn1cnc2c1c(=O)n(C)c(=O)n2C", "note": "(stereo not given)", "inhibition": "-7%"},
      {"smiles": "O=C(COC(=O)c1ccncc1)c1ccccc1", "inhibition": "-18.8%"},
      {"smiles": "N#CCSc1nc2c(c(=O)n1Cc1ccccc1)C1(CCCC1)Cc1ccccc1-2", "inhibition": "3.7%"},
      {"smiles": "COC(=O)c1sc(NC(=O)c2ccc(OC)cc2OC)nc1C", "inhibition": "66.7% (active)"},
      {"smiles": "Cc1cc(C)nc(S/C=C/C(=O)c2ccccc2)n1", "inhibition": "54% (active)"},
      {"smiles": "CCCCCn1nnnc1C1c2ccccc2C(=O)N1Cc1ccco1", "note": "(stereo not given)", "inhibition": "-7.23%"},
      {"smiles": "O=C1CSC(=O)N1CCOCCN1C(=O)CSC1=O", "inhibition": "-11.1%"},
      {"smiles": "COc1ccc(-c2cc(C(F)(F)F)nc(S(C)(=O)=O)n2)cc1OC", "inhibition": "55% (active)"},
      {"smiles": "CCOc1ccc(NCCC(=O)c2ccc3c(c2)OCO3)cc1", "inhibition": "9.47%"},
      {"smiles": "Fc1ccccc1-c1cc2cc3c(cc2cn1)OCO3", "inhibition": "-40.9%"},
      {"smiles": "Cc1ccc2occ(/C=N/NC(=O)c3ccccc3C)c(=O)c2c1", "inhibition": "57.9% (active)"},
      {"smiles": "c1ccc(Cc2c(-c3ccco3)nc3c4ccccc4ccn23)cc1", "inhibition": "3.44%"},
      {"smiles": "COc1ccc(/C(N)=N/OC(=O)Cc2ccccc2)cc1", "inhibition": "-56.1%"},
      {"smiles": "CC(=O)c1cc(CN2CCC(n3nccc3NC(=O)c3ccccc3Cl)CC2)cs1", "inhibition": "-6.73%"}
    ]}
  ]
}
